Bioassay records from PubChem BioAssay.
A selection: hits, their analogues and other compounds. The true share with any hit is near 8%.
MCF10A rereplic – DNA re-replication induction in MCF 10a cells; MCF 10A DNA re-replication, Hoechst nuclear intensity, 48 h; Potency, µM (doses to about 46.1 µM), hits mostly activators; 350,000 compounds, 2.9% hits; note: nearly all actives have a fitted effect of over 50% in size
KB-3-1 tox – KB-3-1 parental cell cytotoxicity; Potency, µM (top dose mostly 46.1 µM), usual class: cytotoxic; KB-3-1 viability, CellTiter-Glo ATP luminescence, 72 h; 400,000 compounds, 1.4% hits; note: nearly all actives have a fitted effect of over 60% in size
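Luminescent ATP read-out (CellTiter-Glo) measures survival of drug-naive KB-3-1 cells after 72 h compound exposure at 37 °C. Titration series was screened from lowest to highest concentration, with DMSO vehicle plates as background controls.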
SW480 rereplic – induces DNA re-replication in SW480 colon adenocarcinoma cells; SW480 DNA re-replication, Hoechst DNA content imaging, 48 h; Potency, µM (top dose mostly 46.1 µM), actives largely listed as activators; 340,000 compounds, 1.8% hits; note: nearly all actives have a fitted effect of over 55% in size
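First, 250 cells per well were seeded. Next, compound or vehicle (23 nL) was pinned in, plates sat 48 hr at 37 C. Finally Hoechst was added for 40 min before fluorescence scanning.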
HT1080 IDH1KD tx – HT-1080 IDH1 knockdown cell toxicity (counter line). HT-1080 IDH1 knockdown viability, ATP luminescence, 48 h. Potency, µM (titrated, usually from 46.1 µM), most hits filed as cytotoxic. 360,000 compounds, 2% hits. AID 686971
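CellTiter-Glo luminescence after 48 h compound exposure at 37 degrees C of IDH1-knockdown HT-1080 cells in 5% FBS RPMI. %Activity scaled between DMSO wells and cell-free media wells, with curves fitted and assigned curve classes.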
HT1080NT lethal – kills 2HG-producing HT-1080-NT fibrosarcoma cells. HT-1080-NT fibrosarcoma viability, CellTiter-Glo ATP luminescence, 48 h. AID 686970. Potency, µM (titrated, usually from 46.1 µM), hits mostly cytotoxic. 360,000 compounds, 1.6% hits;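 note: NT is the 2HG producing partner of a matched IDH1 knockdown line; nearly all actives have a fitted effect of over 55% in size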
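Viability by CellTiter-Glo luminescence after 48 h compound exposure at 37C of HT-1080-NT cells (750/well, RPMI, 5% FBS). % activity scaled between DMSO wells and medium-only wells, then curve-fitted and categorized by curve class.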
KB-V1 MDR tox – kills drug-selected multidrug resistant KB-V1 cells. KB-V1 MDR cells viability, CellTiter-Glo, 72 h. Potency, µM (doses to about 46.1 µM), actives largely listed as cytotoxic. 400,000 compounds, 3.4% hits. AID 1347076; note: nearly all actives have a fitted effect of over 60% in size
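Readout: CellTiter-Glo luminescence, 10 min after addition. Cells: KB-V1 MDR subline, 72 h at 37 degrees C with compound. Analysis: corrected, normalized data fitted to concentration-effect curves.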
Large screens that a line does not name were inactive. Calls come from the whole dose curve; as a rule, active = well fitted curve in the direction sought with a large enough effect; inconclusive = small, poorly fitted or top-dose-only effect, or another doubt; inactive = no such curve, though single readings can be large; an effect the other way counts as inactive or inconclusive.

CCCCn1c(NC(=O)c2ccc(Br)o2)c(S(=O)(=O)c2ccccc2)c2nc3ccccc3nc21	MCF10A rereplic 18µM, KB-3-1 tox inconclusive, SW480 rereplic inconclusive, KB-V1 MDR tox inconclusive
N#Cc1cc(-c2ccc(Cl)cc2)cnc1Sc1ccc(F)cc1	MCF10A rereplic 15µM
CN(C)CCN1CCN(C2CN(Cc3cn(Cc4cccc(Cl)c4)nn3)S(=O)(=O)C2)CC1 (centres undefined)	none (no result: MCF10A rereplic, SW480 rereplic)
Cn1c(O)c(/C=C2\C=NN=C2c2ccccc2)sc1=S	none
CN1CCN(c2ccc(NC(=O)COc3ccc4ccccc4c3)cc2)CC1	MCF10A rereplic 16µM, SW480 rereplic inconclusive, KB-V1 MDR tox inconclusive
NC(=O)c1c(NC(=O)Cn2nc(C(=O)O)c3ccccc3c2=O)sc2c1CCCC2	MCF10A rereplic inconclusive
CCCOc1ccccc1/C=C1\SC(N2CCCCC2)=NC1=O	MCF10A rereplic inconclusive, KB-3-1 tox 7.31µM, HT1080 IDH1KD tx inconclusive, HT1080NT lethal inconclusive
COC(=O)C(=Cc1ccccc1[N+](=O)[O-])C(=O)OC	MCF10A rereplic 23µM, SW480 rereplic inconclusive, HT1080NT lethal inconclusive
Cc1ccc(NC(=O)CSc2nc(NS(=O)(=O)c3ccc(C)cc3)cc(=O)[nH]2)cc1	MCF10A rereplic inconclusive, KB-V1 MDR tox 4.1µM
O=C(NC(c1ccccc1)c1ccc2ccccc2n1)C1CCN(CCOc2ccc(Cl)cc2)CC1 (centres undefined)	KB-3-1 tox inconclusive, HT1080 IDH1KD tx 4.1µM, HT1080NT lethal 3.7µM, KB-V1 MDR tox inconclusive (no result: MCF10A rereplic, SW480 rereplic)
Brc1cccc(OCCCNC2CCCC2)c1	none
Cc1ccc(N(CC(=O)Nc2ccc(-c3nc4ccc(C)cc4s3)cc2)S(C)(=O)=O)cc1	MCF10A rereplic 16.4µM, SW480 rereplic inconclusive
Cc1cc2cc(C(c3nnnn3CC3CCCO3)N3CCCc4ccccc43)c(=O)[nH]c2cc1C (centres undefined)	MCF10A rereplic inconclusive, KB-3-1 tox inconclusive, SW480 rereplic inconclusive, HT1080 IDH1KD tx 11.2µM, HT1080NT lethal inconclusive, KB-V1 MDR tox 20.6µM
COc1cccc(N(C(=O)c2ccco2)c2nc(-c3sc(NC(=O)c4ccco4)nc3C)cs2)c1	MCF10A rereplic inconclusive, KB-3-1 tox 5.8µM, SW480 rereplic inconclusive
COC(=O)C1=CN(c2ccc(OC)cc2)C(N)=C(C#N)C1c1cccc2ccccc12 (centres undefined)	KB-3-1 tox 18µM, HT1080 IDH1KD tx inconclusive, HT1080NT lethal inconclusive, KB-V1 MDR tox inconclusive (no result: MCF10A rereplic, SW480 rereplic)
O=C1CN(C(=O)c2ccc(S(=O)(=O)N3CCCC3)cc2)C(c2ccc(F)cc2)c2cc(F)ccc2N1 (centres undefined)	KB-V1 MDR tox inconclusive (no result: MCF10A rereplic, SW480 rereplic, HT1080 IDH1KD tx, HT1080NT lethal)
Cc1ccc(-n2[nH]c3c4c(ccc3c2=O)C(=O)c2ccccc2C4=O)cc1	none
CC(=O)N1N=C(c2ccncc2)CC1c1ccccc1O (centres undefined)	KB-3-1 tox inconclusive
CSc1nsc(/C=C/Nc2cccc(Cl)c2)c1C#N	MCF10A rereplic 9.2µM
CC(C)NC(=O)c1cc2c(=O)n3ccccc3nc2s1	none
O=S(=O)(NCC(c1ccco1)N1CCN(c2ccccc2F)CC1)c1ccc(F)cc1 (centres undefined)	none
O=C1CC(c2ccccc2)CC(O)=C1C=NC1CCCCC1 (centres undefined)	HT1080 IDH1KD tx inconclusive, KB-V1 MDR tox 6.5µM
Cc1ccc(S(=O)(=O)NCC[C@@]2(C)C3CCC2(C)C(=O)C3)cc1 (some centres undefined)	none
CC(=O)c1cc(C(=O)N2CCc3c([nH]c4ccccc34)C2C2CCCCC2)[nH]n1 (centres undefined)	MCF10A rereplic 1.5µM, KB-V1 MDR tox inconclusive
COc1cccc(CNC(=O)COC(=O)c2cc([N+](=O)[O-])ccc2N2CCCC2)c1	KB-V1 MDR tox 7.3µM
CC(=O)c1ccc(OCc2cn(CC(=O)c3ccc(O)cc3)nn2)c(C)c1	none (no result: MCF10A rereplic, SW480 rereplic)
O=C(c1ccccc1)N1N=C(c2ccccc2)CC1c1ccc2nccnc2c1 (centres undefined)	KB-V1 MDR tox 7.3µM
CC(C)Cc1cc(C(=O)N2CCN(c3ccc(F)cc3)CC2)no1	none
